Activity calls are given as the source filed them. How the calls were made is not given here.
Molecular target: Estrogen receptor (Homo sapiens) (UniProt P03372)
Assay: displacement of fluorescent estrogen from ERalpha – cell-based, Cos7 ERalpha-GFP, flow cytometry, primary screen (AID 1211);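 further: 0% = DMSO vehicle wells and 100% = no E2-Alexa633 signal left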
Details: fluorescent ligand competition, stronger effect = higher value

Sequence of Estrogen receptor (Homo sapiens) (P03372 whole entry, looked up): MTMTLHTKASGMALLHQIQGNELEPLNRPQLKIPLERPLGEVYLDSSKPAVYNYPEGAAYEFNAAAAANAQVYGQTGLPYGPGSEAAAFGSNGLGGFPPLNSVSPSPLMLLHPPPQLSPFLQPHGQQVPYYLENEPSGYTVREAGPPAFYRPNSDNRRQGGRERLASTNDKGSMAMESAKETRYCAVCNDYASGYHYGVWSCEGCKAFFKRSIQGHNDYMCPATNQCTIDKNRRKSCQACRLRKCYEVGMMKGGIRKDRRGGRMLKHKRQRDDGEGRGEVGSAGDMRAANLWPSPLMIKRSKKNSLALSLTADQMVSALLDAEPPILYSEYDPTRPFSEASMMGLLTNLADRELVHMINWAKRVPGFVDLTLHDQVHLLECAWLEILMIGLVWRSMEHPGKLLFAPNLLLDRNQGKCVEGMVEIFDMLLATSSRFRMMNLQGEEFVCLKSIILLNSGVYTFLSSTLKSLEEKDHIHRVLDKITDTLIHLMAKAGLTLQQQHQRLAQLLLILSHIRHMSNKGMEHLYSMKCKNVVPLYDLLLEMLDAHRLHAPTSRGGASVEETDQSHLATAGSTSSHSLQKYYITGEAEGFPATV

SMILES	inhibition of ligand binding (at 10 µM)	inhibition of ligand binding (binding inhibition, at 0.1 µM) [%]
COc1ccc(N2Cc3cccc(C(=O)O)c3C2=O)cc1	26% (inactive)	44
Cc1ccc(C)c(/C(O)=C2/C(=O)C(=O)N(CCN3CCOCC3)C2c2ccco2)c1 (centres undefined)	0% (inactive)	52
Oc1ccc(-c2csc(-c3c[nH]c4ccccc34)n2)c(O)c1	57% (inactive)	45
CCc1ccc(Nc2cc(C(=O)NCCCN3CCOCC3)c3ccccc3n2)cc1	25% (inactive)	32
COc1ccc(C(Nc2ccccn2)c2oc(CO)cc(=O)c2O)cc1 (centres undefined)	32% (inactive)	22
O=C(Nc1cccc(-c2cn3cccnc3n2)c1)c1ccc2c(c1)OCO2	22% (inactive)	10
C=C(C)CNC(=S)NNC(=O)CCn1c2cc(Cl)ccc2c2ccc(Cl)cc21	60% (inactive)	15
Cc1cc(C)c(C(=O)COc2cccnc2[N+](=O)[O-])cc1C	19% (inactive)	30
COc1ccc(N2C(=O)c3ccccc3NC2c2ccc(OC)c(CSc3ccccn3)c2)cc1 (centres undefined)	40% (inactive)	19
CCOC(=O)c1c(/N=C/c2ccc(O)cc2O)sc2c1CCC2	58% (inactive)	42
Cc1cc(Cl)ccc1OCC(=O)OC(C)C(=O)N(C)C (centres undefined)	30% (inactive)	53
Cc1cccc(N2CSC3=C(C#N)C(c4ccc(C)o4)CC(=O)N3C2)c1 (centres undefined)	27% (inactive)	13
O=C(c1cc2c(s1)CCC2)N1CCN(c2ccccc2)CC1	16% (active)	70
O=C(c1cccc(F)c1)N1CCN(C(=O)c2cc3ncc(Br)cn3n2)CC1	35% (inactive)	50
N#Cc1c(NCCN)nc(NCc2ccccc2)c2c1CCN(Cc1ccccc1)C2	65% (inactive)	15
NS(=O)(=O)c1ccc2c(c1)C1C=CCC1C(C1CC=CCC1)N2 (centres undefined)	69% (active)	17
Cc1ccc2c(c1)c(=O)c1c3n2CCN(C(=O)CCl)C3CC1 (centres undefined)	21% (inactive)	26
Cc1ccsc1/C=C(\C(=O)c1ccc(OC(C)C)cc1)c1nc2ccccc2o1	12% (inactive)	40
CC(Cc1ccc(O)c(O)c1)C(C)Cc1ccc(O)c(O)c1 (centres undefined)	47% (inactive)	3

SMILES	inhibition of ligand binding (at 10 µM)	inhibition of ligand binding (binding inhibition, at 0.1 µM) [%]
CCSc1nnc(NC(=O)C2Cc3ccccc3CN2C(=O)c2ccco2)s1 (centres undefined)	26% (inactive)	44
Cc1cc(C)cc(OCC(=O)Nc2ccc(N3CCCC3)cc2)c1	80% (active)	17
CCOC(=O)C1CCCN(C(=O)c2cc3ncc(Br)cn3n2)C1 (centres undefined)	3% (inactive)	41
CCCc1nc2sc3ccccc3c(=O)c2c(=O)n1Cc1ccco1	42% (inactive)	1
Cc1ccc(C2=Nc3ccccc3N=C(c3ccco3)C2)c(O)c1	2% (inactive)	26
CCOC(=O)c1c(NC(=O)CSc2nnc(-c3ccccc3)o2)sc(C(C)=O)c1C	21% (inactive)	33
CC(C)C1Nc2c(O)cc(Cl)c([N+](=O)[O-])c2C2C=CCC21 (centres undefined)	40% (inactive)	16
COc1ccc(C2=NN(C(=O)c3cccnc3)C(c3ccccc3)C2)cc1 (centres undefined)	37% (inactive)	30
Cc1ccc(NC(=O)CSc2nc3ccccc3c3nc4ccccc4n23)cc1	60% (inactive)	27
Cc1ccc2[nH]c(=O)c(C3C(C#N)=C(N)Oc4c3ccc3cccnc43)cc2c1 (centres undefined)	27% (inactive)	26
Oc1ccccc1N=Nc1nc(-c2ccccc2)c(-c2ccccc2)[nH]1	52% (inactive)	27
Cc1ccc(S(=O)(=O)NCCn2c(C)cc3ccccc32)cc1	49% (inactive)	17
CS(=O)(=O)c1ccc2nc(NC(=O)CCC(=O)c3cccs3)sc2c1	33% (inactive)	14
COc1ccc2c(c1OC)C(=O)N1N=C(c3ccc(O)cc3)CC21 (centres undefined)	0% (inactive)	30
COc1ccc(C2Nc3ccccc3C(=O)N2c2ccc(C)cc2)cc1Cn1cc([N+](=O)[O-])cn1 (centres undefined)	26% (inactive)	7
Nc1ccc(N2CCN(C(=O)c3ccco3)CC2)cc1	28% (inactive)	33
Cc1ccc(-c2n[nH]c(=S)n2/N=C/C=C/c2ccccc2[N+](=O)[O-])cc1	1% (inactive)	14
O=c1cc(-c2ccc(O)c(-c3c(O)cc(O)c4c(=O)cc(-c5ccc(O)cc5)oc34)c2)oc2cc(O)cc(O)c12	24% (inactive)	9

Source: PubChem BioAssay AID1211 (NMMLSC, 2008)
